Rows were chosen to be rich in hits. Some 1.8% of all compounds tested hit in one or more screens of this group.
Bfl-1 A1 inh = caspase 3/7 activation in MEF A1-2A-BIM cells, primary screen, A1 inhibitor project, cell-based, luminescence, HTS | 330,000 tested, 0.066% active | caspase activation, % (test concentration not listed) | Caspase-Glo 3/7 luminescence, 3 h; percent of clofoctol response, vehicle zero | AID 2462, 2010;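 active = over half of replicate activation scores above 10%, or exactly half above 10 with the replicate mean above 10; inconclusive = replicate mean below 10 yet half the replicates above 10; inactive = over half of replicates below 10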
ARNT-TACC3 inh = disruptors of ARNT/TACC3 protein interaction, primary screen, biochemical, AlphaScreen, single concentration; AlphaScreen His-ARNT PAS-B/GST-TACC3 binding, luminescence; TACC3 fragment carries E629A point mutation; Transforming acidic coiled-coil-containing protein 3 (Homo sapiens), Q9Y6A5; AID 623870, 2012; inhibition, % at 9.99 µM; 390,000 tested, 0.66% active;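 active = mean inhibition of replicates at least 50% and at least half of replicates each reaching 50%; inconclusive = half or more replicates reach 50% but mean below 50%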;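 also: 0% = complete ARNT plus TACC3 wells and 100% = ARNT alone without TACC3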
aDG glyco act = activators of alpha-DG glycosylation, primary screen, uHTS, Pro5-aDG cells, AlphaScreen; alpha-DG glycosylation AlphaScreen (IIH6); 0% Pro5, 100% B10-LARGE cell signal; activation, % at 10 µM; 360,000 tested, 0.22% active; AID 624168, 2012;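 active = activation of at least 8% versus controls, or a plate z-score of at least 8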;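 also: Pro5 are CHO cells carrying HIG-tagged alpha-DG that lacks glycosylation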
Mot1-301 SUMO = yeast Mot1-301 growth rescue at high temperature, primary screen, SUMOylation pathway inhibitor project, S. cerevisiae, ATP luminescence, 38.5C; S. cerevisiae Mot1-301 growth rescue; percent above DMSO median, 100 means doubled; growth rescue, % at 18.8 µM; 320,000 tested, 1% active; AID 2716, 2010;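 active = every valid replicate shows activation above 250% relative to neutral control wells; inactive = the rest, any valid replicate at or below 250%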;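 also: OY570 slx delta 5 strain wells were the positive control but not used for scaling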
AI-2 QS modul = Vibrio harveyi AI-2 quorum sensing modulators, primary screen, JMH597 strain, luminescence/OD600 ratio; activity change, % at 7.5 µM; 300,000 tested, 0.4% active; AID 2094, 2009; Vibrio harveyi JMH597 AI-2 luminescence/OD600 ratio, 9 h; hits give low values; strain lacks LuxN and CqsS sensors; 0 = neutral-control median; in the data active = activity change below about -75%, passing the limit was not always enough; inconclusive = no clear call, values can overlap the other calls;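 also: luminescence divided by OD600 gain over 9 h not by final OD600 alone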
ARNT Alpha ctr-1 = AlphaScreen signal interference compounds, dose response, artefact control for ARNT-TACC3 interaction inhibitor project, biochemical, luminescence, cherry-pick; shares compounds with ARNT-TACC3 inh; His-ARNT PASB-GST AlphaScreen artifact counter-screen; AC50, µM (titrated, usually from 68 µM), for inactives: at the top dose activity change, negative = signal decrease; 1,200 tested, 50% active; AID 651705, 2012;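 active = every separate test run was called active for a drop in luminescence, with AC50 within twice the top valid dose, actives reach about 71 µM in these data; inconclusive = the separate test runs disagree in their calls; inactive = all runs inactive, including signal change in the wrong direction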
ARNT Alpha ctr-2 = AlphaScreen signal interference by compounds, dose response, artefact control for ARNT/TACC3 disruptor project, biochemical, dual-tagged ARNT, dry powder | shares compounds with ARNT-TACC3 inh | Dual-tagged His-ARNT PASB-GST AlphaScreen artifact counter-screen | AC50, µM | 45 tested, 70% active | AID 720564, 2013;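 active = luminescence drop, with half-maximal potency fitted within twice the sample's top valid dose, cut at about 70 µM in these data; inactive = the rest, including signal moving the wrong way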
Starred values were filed as active, the others as inactive; ? = inconclusive; . = no result given; [ ] = remark or other dose.

SMILES	Bfl-1 A1 inh	ARNT-TACC3 inh	aDG glyco act	Mot1-301 SUMO	AI-2 QS modul	ARNT Alpha ctr-1	others
O=C(CSc1n[nH]c(-c2ccccn2)n1)Nc1ccc(F)cc1	0.2	69.8*	0.1	-0.7	63.9	10.6µM*
CC1(C)SCC(C(=O)O)N1C=O (stereo not given)	0.1	-4.2	2.1	10.0	3.3	.
Fc1ccc(NC(=S)Nc2cc(-c3ccccc3)[nH]n2)cc1Cl	0.6	0.4	1.9	.	-46.7	.
COc1ccccc1OCc1cc(-c2ccccc2)no1	0.9	-8.1	0.7	10.5	-65.0	.
O=C(CN1C(=O)NC2NC(=O)NC21)N/N=C/c1ccccc1F (stereo not given)	0.0	.	.	4.0	-18.9	.
CC(=O)Nc1ccc(C=NNC(=O)C2CC2)cc1	.	-2.1	-0.1	.	.	.
CC(C)c1nc2ccc(NC(=O)C3CCCCC3)cc2[nH]1	0.4	-5.8	-0.2	124.2	.	.
O=C(O)c1ncn(Cc2ccccc2)c1C(=O)O	0.5	61.6*	-0.1	-22.0	25.5	-22.5%
COc1cc(/C=N/NC(=O)CCN2CCN(c3ccccc3)CC2)cc(OC)c1OC	-0.5	37.9*	-0.1	1.1	21.4	56.3µM*
COc1ccccc1NC(=O)CSc1nnc(COc2ccc(Cl)cc2)o1	0.1	-8.3	-0.1	-10.7	34.8	.
Oc1cc(NCc2ccc(F)cc2)cc2cccnc12	-0.4	59.6*	2.2	11.1	.	30µM*
CCCNC(=O)Nc1ccc2c(c1)OC[C@H](C)N(C(=O)c1ccccc1F)C[C@@H](C)[C@@H](OC)CN(C)C2=O	.	52.7*	.	.	.	-2.4%[42 µM]
c1cncc(-c2nc(NCCCn3ccnc3)c3ccccc3n2)c1	2.6	63.3*	0.1	42.3	24.5	66.4µM*
COc1cc(OC)c2c(-c3cccc(-c4ccc(OC)c(F)c4)c3)cc(=O)oc2c1	.	-0.1	0.1	.	.	.
CC1=C(C(=O)OC(C)C)C(c2cccnc2)C2=C(CC(C)(C)CC2=O)N1 (stereo not given)	0.1	-11.0	-0.2	495.5	11.2	.
O=S(=O)(N[C@@H]1CC[C@H](CCn2cc(-c3ccccn3)nn2)O[C@H]1CO)c1cccc(F)c1	.	83.7*	.	.	.	44.5µM*
CO[C@@H]1CN(C)C(=O)c2cc(NS(=O)(=O)CC(F)(F)F)ccc2OC[C@@H](C)N(C(=O)c2ccc3c(c2)OCO3)C[C@@H]1C	.	51.3*	.	.	.	22.3µM*
NS(=O)(=O)c1ccc(CCNC(=O)COC(=O)c2ccc([N+](=O)[O-])o2)cc1	-0.6	71.4*	-0.4	-13.3	.	-10.3%
CCc1noc(C)c1C(=O)Nc1nc(-c2cc(C)ccc2C)c(C)s1	0.3	9.6	0.5	108.1	45.7	.
O=C(NCCCn1ccnc1)C(=O)NCC(c1ccco1)N1CCN(c2ccc(F)cc2)CC1 (stereo not given)	1.3	58.8*	0.1	-0.4	-8.9	-14.8%
O=C(NN=Cc1c(O)ccc2ccccc12)c1ccc2c(c1)OCO2	1.2	-1.4	0.8	-6.0	.	.
O=c1ccc2cc([N+](=O)[O-])c(CCO)cc2o1	0.2	-0.1	-0.3	38.8	19.1	.
CCc1cc(=O)oc2cc(C)cc(OCC(=O)NCC3CCC(C(=O)O)CC3)c12 (stereo not given)	0.5	-10.9	0.1	-5.9	20.8	.
Cc1ccc(CNC(=O)c2cc(-c3ccccc3)on2)cc1	.	.	.	.	.	2.1%[38 µM]
Cc1ccc(-c2cc(C(=O)NCc3cccnc3)no2)cc1	0.4	0.0	0.6	9.5	11.9	.
SMILES	Bfl-1 A1 inh	ARNT-TACC3 inh	aDG glyco act	Mot1-301 SUMO	AI-2 QS modul	ARNT Alpha ctr-1	others
COc1ccc(CCNC(=O)NC2CCCCC2)cc1OC	1.3	11.7	0.4	-10.1	9.4	.
CCCCN(CC)CCCNC(=S)Nc1ccc2nc(N3CCN(C)CC3)cc(C)c2c1	1.6	5.4	0.6	69.9	-11.5	.
c1n[nH]c(SCCCCSc2ncn[nH]2)n1	-0.2	-6.0	0.1	1.5	2.1	.
O=C(C1CCC1)N1CCCCN2[C@@H](CO)[C@H](c3ccc(-c4ccncc4)cc3)[C@@H]2C1	.	-4.3	.	.	.	.
O=S(=O)(N[C@H]1CC[C@@H](CCn2cc(-c3ccccn3)nn2)O[C@H]1CO)c1cccc(F)c1	.	88.1*	.	.	.	39µM*
O=C(Nc1ccccc1C(=O)Nc1ccccc1C(=O)O)c1ccccc1	-0.5	73.9*	0.0	32.6	-3.9	26.2µM*
O=S(=O)(N[C@@H]1CCCN(Cc2ccc(OCCO)cc2)C1)c1cccc2cccnc12	.	80.3*	.	.	.	24.3µM*
Cc1[nH][nH]c(=O)c1C(c1ccc(Cl)cc1)c1c(C)[nH][nH]c1=O	-0.5	17.9*	0.0	-3.8	2.2	5.0%
CCOC(=O)/C(=N/Nc1ccccc1OC)N1CCCc2ccccc21	-0.1	33.9*	-0.1	1.7	-4.1	44.2µM*
O=C(NCc1nnc(SCC(=O)N2CCOCC2)o1)c1cccs1	-0.2	.	-0.1	-3.9	-0.9	.
O=C(CSc1n[nH]c(-c2ccccn2)n1)Nc1ccc(Cl)cc1	0.5	67.7*	0.3	-1.4	22.1	32.2µM*	ARNT Alpha ctr-2=11.3*
COc1cc(/C=N/NC(=O)CCN2CCN(Cc3ccccc3)CC2)cc(OC)c1OC	-1.2	-8.1	-0.1	-1.7	16.2	.
Oc1ccc(/C=N/Nc2ccc(Cl)nn2)c(O)c1O	-0.3	55.3*	0.3	14.9	-34.8	4.5µM*
Cc1cccc(Nc2nc(-c3ccccn3)nnc2-c2ccccc2)n1	.	.	.	.	.	0.529µM*
NC1=NN=C(N2N=C(c3ccco3)CC2(O)C(F)(F)F)n2ncnc2C1 (stereo not given)	0.7	72.9*	-0.2	-15.6	12.1	-22.2%
CO[C@@H]1CN(C)C(=O)c2ccc(NC(=O)c3ccccn3)cc2OC[C@@H](C)N(Cc2ccccn2)C[C@H]1C	.	95.3*	.	.	.	19.6µM*
CCNC(=S)NC1CC2CCC(C1)N2Cc1ccccc1 (stereo not given)	0.0	-2.3	0.3	23.7	-17.8	.
COc1cc(-c2nnc(NC(=O)c3ccc(S(=O)(=O)N4CCOCC4)cc3)o2)cc(OC)c1OC	0.7	.	.	0.9	16.8	.
CCN(CC)c1ccc(Nc2nc(N3CCOCC3)c3ccccc3n2)cc1	-0.1	54.9*	-0.3	0.4	17.3	5.65µM*
O=C(N/N=C/c1ccco1)c1cc(-c2ccc(Cl)cc2)n[nH]1	0.9	-0.8	0.1	279.3	22.9	.
COCC#Cc1ccc([C@@H]2[C@H](CO)N3CCCCN(Cc4cncnc4)C[C@@H]23)cc1	.	9.0	.	.	.	.

High-throughput results from PubChem BioAssay.
